Screening results (PubChem BioAssay)
CYP2C9 act: CYP2C9 (human) activation. recombinant CYP2C9, luciferin-H conversion, luminescence; stronger effect = higher value; factor 1 = untreated enzyme, 0 = blocked. activation factor at 5 µM. 96,000 tested, 1.4% active. AID 1024;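 active = activation factor of 2 or more for CYP2C9 at a 5 µM dose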
CYP2C19 activ: increases human CYP2C19 enzyme activity; P33261; recombinant CYP2C19, luciferin-H EGE luminescence; stronger effect = higher value; 0 = fully inhibited enzyme, 1 = untreated enzyme; activation factor at 5 µM; 96,000 tested, under 10 active; AID 1025;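 active = activation factor of at least 2 at 5 µM in the primary screen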
Target sequence (P33261 whole entry, looked up): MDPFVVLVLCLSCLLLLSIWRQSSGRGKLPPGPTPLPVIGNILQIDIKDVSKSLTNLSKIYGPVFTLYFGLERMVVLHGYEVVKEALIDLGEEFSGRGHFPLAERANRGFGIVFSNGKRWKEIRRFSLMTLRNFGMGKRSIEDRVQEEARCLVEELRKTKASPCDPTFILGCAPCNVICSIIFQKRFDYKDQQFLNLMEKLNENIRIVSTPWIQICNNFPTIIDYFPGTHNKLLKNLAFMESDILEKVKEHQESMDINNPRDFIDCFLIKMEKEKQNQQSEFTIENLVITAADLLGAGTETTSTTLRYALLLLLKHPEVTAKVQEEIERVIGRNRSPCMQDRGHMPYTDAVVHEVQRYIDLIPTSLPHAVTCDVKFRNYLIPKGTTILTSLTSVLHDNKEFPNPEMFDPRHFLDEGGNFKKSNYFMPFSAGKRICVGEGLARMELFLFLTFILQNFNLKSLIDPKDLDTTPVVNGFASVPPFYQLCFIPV
PostGolgi ctrl: growth of the yeast control strain, post-Golgi counter-screen; efflux-deficient yeast background strain, growth absorbance A615, 16 h; inhibition, % at 10 µM; 98,000 tested, 5% active; AID 738
PostGolgi yeast: growth inhibition of a yeast mutant, post-Golgi transport screen. inhibition, % at 10 µM. post-Golgi transport phenotypic cell assay. AID 739. 98,000 tested, 0.9% active;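 also: yeast cells grown in 1536-well plates; yeast grown about 18 h at 30C before absorbance read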
CYP2C9 inh: inhibitors of human CYP2C9; inhibition, % at 5 µM; P11712; CYP2C9 Supersomes, luciferin-H conversion, luminescence; 96,000 tested, 20% active;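 active = blocking of liver enzyme CYP2C9 beyond about 50% at 5 µM, limit read from the data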
CYP2C19 inh: blocks human cytochrome P450 2C19. P33261. CYP2C19 Supersomes, luciferin-H EGE luminescence, 30 min. inhibition, % at 5 µM. 96,000 tested, 21% active. AID 778;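 active = CYP2C19 inhibition above a set limit at 5 µM in the primary screen, cut at about 50% in these data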
Of the large screens only hits and unclear results are named; the others gave an inactive call. The list is not random: actives were taken first. Their share in the collection is about 32%. Rule as the data show it, unless noted: active = inhibition above about 30%; inactive = the rest.

COc1cccc(C2CC(c3ccc(Cl)cc3)n3nc(N)nc3N2)c1 (stereo not given)	CYP2C19 inh 78
CSc1ccc(S(=O)(=O)NC2CCCCCC2)cc1	PostGolgi ctrl 70, CYP2C19 inh 95
O=C(CN(Cc1ccccc1)S(=O)(=O)c1ccc(Br)cc1)NCc1ccco1	CYP2C9 inh 66
CSCCC1NC2(C(=O)Nc3c2ccc(Cl)c3C)[C@@H]2C(=O)N(C3CCCC3)C(=O)[C@H]12 (stereo not given in full)	CYP2C9 inh 91, CYP2C19 inh 91
COc1ccccc1NC(=O)COc1ccc(/C=N/NS(=O)(=O)c2ccc(C)cc2)cc1	none
COc1cc(NC(=O)COC(=O)[C@@H]2CCCN2S(=O)(=O)c2ccc(Cl)cc2)cc(OC)c1OC	CYP2C9 inh 71.9
O=C(O)c1ccccc1NS(=O)(=O)c1ccccc1C(F)(F)F	CYP2C9 inh 66.4
O=S1(=O)N=C(Oc2ccccc2)c2ccccc21	none
COc1ccccc1/C=C/C(=O)NC(=S)Nc1ccc(S(=O)(=O)N(C)c2ccccc2)cc1	none
COc1ccc(NC(=O)CSc2nnc(-c3ccoc3C)n2CCc2ccccc2)cc1	CYP2C9 inh 89, CYP2C19 inh 88
CCOC(=O)c1cc(CC)sc1NC(=O)C(c1ccccc1)c1ccccc1	none
CN(Cc1ccccc1)C(=O)Cn1c(=O)oc2cc(S(=O)(=O)NCc3ccccc3)ccc21	none
CCCC(=O)Nc1sc(C)c(C)c1C(=O)Nc1cccc(C)c1	none
CN(Cc1ccco1)C(=O)Cn1c(=O)oc2cc(S(=O)(=O)NCc3ccccc3)ccc21	CYP2C19 inh 98
O=C1c2[nH]nc(-c3ccccc3O)c2C(c2ccccc2)N1Cc1ccco1 (stereo not given)	PostGolgi ctrl 38.3
Cn1c(C(=O)N2CCC(C(=O)N3CCOCC3)CC2)cc2sccc21	none
CCOC(=O)c1cnc(SC)nc1Sc1ccccc1	CYP2C9 inh 60
CCOC(=O)N1CCN(C(=O)CN(C)S(=O)(=O)c2ccc(OC)c(OC)c2)CC1	none
Cc1cccc2cc(C(c3nnnn3CC3CCCO3)N3CCCc4ccccc43)c(=O)[nH]c12 (stereo not given)	CYP2C9 inh 56.3
OC1CN=C2C=CC=CN2C1 (stereo not given)	none
Cc1cc(C(=O)N/N=C/c2cc(Br)ccc2OC(=O)c2ccccc2)n[nH]1	CYP2C9 inh 61
O=C1CC(NCc2ccncc2)C(=O)N1c1ccc(Cl)cc1 (stereo not given)	CYP2C9 inh 82.1, CYP2C19 inh 87.9
CS(=O)(=O)N(Cc1ccco1)CC(O)Cn1c2ccccc2c2ccccc21 (stereo not given)	CYP2C9 inh 59.0, CYP2C19 inh 62.9
O=C(COc1ccc(S(=O)(=O)N2CCCC2)cc1)NCc1ccco1	none
COc1ccc(CNC(=O)CCCn2c(SCC#N)nc3cc4c(cc3c2=O)OCO4)cc1	CYP2C9 inh 80, CYP2C19 inh 54
COc1ccc(C)cc1NC(=O)CN1CCN(S(=O)(=O)c2ccc(F)cc2)CC1	PostGolgi ctrl 31.4, CYP2C19 inh 52.5
CCN(CC)S(=O)(=O)c1ccc2oc(C(=O)N3CCCCCC3)c(C)c2c1	CYP2C9 inh 56
Cn1nnnc1P(=O)(c1ccccc1)c1ccccc1	none
CN1CCN(S(=O)(=O)c2ccc(N(C)Cc3cccs3)nc2)CC1	none
CCOc1ccc(N(CC(=O)N2CCc3ccccc32)S(=O)(=O)c2c(C)noc2C)cc1	none
COc1ccc2cc(/C=C/C(=O)c3ccco3)c(Cl)nc2c1	none
CC(C)(C)OC(=O)N1CCNc2ccccc2C1	none
CCn1cc(C(=O)NCc2ccco2)c(=O)c2cc(S(=O)(=O)N3CCCCCC3)ccc21	CYP2C9 inh 86
COc1ccc(NC2=Nc3ccccc3N3C2=Nc2c(c(C)nn2-c2ccc(C)cc2)C3c2cccnc2)cc1 (stereo not given)	CYP2C9 inh 55.7
N#CC1=C(SCC(=O)NC2CC2)NC(=O)C(C#N)C12CCCCC2 (stereo not given)	CYP2C9 inh 67.9
CC(C)(C)C(=O)[C@@H]1[C@@H]2C(=O)N(Cc3ccccc3)C(=O)[C@@H]2[C@H]2c3ccccc3C=CN12	CYP2C9 inh 75.3, CYP2C19 inh 74.5
Cc1c(/C=N/NC(=O)c2cc(=O)[nH]c(=O)[nH]2)c2ccccn2c1C(=O)c1ccccc1	CYP2C9 inh 50
COc1ccc(C2C3=C(Nc4ncnn42)c2ccccc2CC3)cc1OC (stereo not given)	CYP2C19 inh 55
COC(=O)C1=C(C)N=C2SCCC(=O)N2C1c1ccc(C(=O)OC)cc1 (stereo not given)	CYP2C9 inh 55, CYP2C19 inh 88
CCN(CC)CCNC(=O)Cc1c(C(=O)O)n(C)c2ccccc12	none
CCOC(=O)c1ccc(NC(=O)C2CC2)cc1	CYP2C19 inh 79
O=C(Nc1nc(-c2ccccc2)cs1)C1CCCN(S(=O)(=O)c2ccccc2)C1 (stereo not given)	CYP2C9 inh 69
Cc1ccc2c(c1)c1c3n2CCN(C(=O)C2CC2)C3CCC1 (stereo not given)	CYP2C9 inh 50.3
CN1C(=O)C(O)(CC(=O)c2ccncc2)c2ccccc21 (stereo not given)	none
Cc1cc(C)nc(NS(=O)(=O)c2ccc(Br)cc2)n1	none
N#Cc1cnc(Nc2nc3ccccc3o2)nc1-c1ccccc1	CYP2C9 inh 61.6
Cc1ccc(C)c(-n2nnnc2SCC(=O)NCCC2=CCCCC2)c1	PostGolgi ctrl 39, CYP2C19 inh 76
Cc1cccc(CN2CCC(CNC(=O)C3CCCN(S(=O)(=O)c4cnc[nH]4)C3)CC2)c1 (stereo not given)	none
Cc1noc(C)c1S(=O)(=O)Nc1ccc(C(=O)NC2CCCCC2)cc1	none
CC(C)(C)C1=Nn2c(nnc2-c2ccccc2F)SC1	CYP2C19 inh 78
CCC(=O)N1CCc2cc(Br)cc(S(=O)(=O)CCC(=O)NCc3ccco3)c21	none (no result: CYP2C9 act, CYP2C19 activ, CYP2C9 inh, CYP2C19 inh)
O/N=C(\c1ccc(Cl)cc1)c1cc2ccccc2o1	PostGolgi ctrl 34
CSc1nc(C)c2cc(C)oc2n1	none
CC(C)N(CCCNC(=O)CC1Oc2ccccc2NC1=O)Cc1ccccc1 (stereo not given)	none
CCOC(=O)c1ccc(NS(=O)(=O)c2ccc3c(c2)CCCN3C(C)=O)cc1	CYP2C9 inh 72
Fc1cccc(CO/N=C/c2c(-c3ccccc3)nc3ccc(Cl)cn23)c1	none
CN(C)CCCOC(=O)c1ccccc1Cl	none
CC(=O)Nc1ccc(C(=O)Nc2ccc(S(=O)(=O)N3CCCC3)cc2)cc1	none
Cc1ccc(C(=O)N/C(=C/c2cccs2)C(=O)N2CCCCCC2)cc1	CYP2C9 inh 51
Cc1ccc(C)c(C(=O)COC(=O)c2ccc(Br)o2)c1	none
CCn1c(N2CCN(CC(=O)c3c[nH]c4ccccc34)CC2)nc2c1c(=O)[nH]c(=O)n2C	CYP2C9 inh 54.0
CC1(C)Cc2c(sc(NC(=O)c3ccco3)c2C#N)C(C)(C)N1	none (no result: PostGolgi ctrl, PostGolgi yeast)
Cc1ccc2[nH]c(=O)c(CN(Cc3ccccc3)Cc3nnnn3C3CCCC3)cc2c1	CYP2C9 inh 66, CYP2C19 inh 93
